# Screening data from PubChem.
# The list is not random: actives were taken first. Their share in the collection is about 2.5%.
# Pol eta inh-1 = DNA polymerase eta (human) inhibition; recombinant Pol eta, fluorescent DNA replication assay; AID 588591; Potency, µM (top dose mostly 114 µM), usual class: inhibitors; Q9Y253; 390,000 tested, 1.2% active
#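 Pol eta at 10 nM preincubated with compounds 15 min at room temperature; reaction started with fluorescent substrate (50 nM final) and read kinetically at 0 and 10 min.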
# WRN inhibitor = blocks human WRN helicase; Potency, µM (series often up to 114 µM), usual class: inhibitors; WRN helicase unwinding, fluorescent forked duplex, kinetic; 360,000 tested, 0.46% active; further: nearly all actives have a fitted effect of over 55% in size
#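 WRN at 20 nM final preincubated with compound 15 min at room temperature; reaction started with 100 nM fluorophore/quencher forked duplex oligonucleotide and 2 mM ATP final. Unwinding followed kinetically by red fluorescence (ex 525, em 598 nm).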
# L3MBTL1 inh-1 = inhibitors of human L3MBTL1; 230,000 tested, 0.66% active; Q9Y468; AlphaScreen L3MBTL1–H3K9me1 peptide binding; Potency, µM (series often up to 57.1 µM), usual class: inhibitors; further: nearly all actives have a fitted effect of over 60% in size
#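 Read-out is AlphaScreen signal from streptavidin donor and nickel chelate acceptor beads (10 ug/mL final each) bridging L3MBTL1 (50 nM) and biotinylated K9-monomethylated H3(1-15) peptide (75 nM), after 30 min compound exposure at room temperature.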
# Pol iota inh = inhibitors of human DNA polymerase iota. AID 588590. Pol iota fluorescent replication assay, 10 min. Potency, µM (doses to about 115 µM), usual class: inhibitors. 390,000 tested, 1% active
# Target sequence (Q9UNA4 whole entry, looked up): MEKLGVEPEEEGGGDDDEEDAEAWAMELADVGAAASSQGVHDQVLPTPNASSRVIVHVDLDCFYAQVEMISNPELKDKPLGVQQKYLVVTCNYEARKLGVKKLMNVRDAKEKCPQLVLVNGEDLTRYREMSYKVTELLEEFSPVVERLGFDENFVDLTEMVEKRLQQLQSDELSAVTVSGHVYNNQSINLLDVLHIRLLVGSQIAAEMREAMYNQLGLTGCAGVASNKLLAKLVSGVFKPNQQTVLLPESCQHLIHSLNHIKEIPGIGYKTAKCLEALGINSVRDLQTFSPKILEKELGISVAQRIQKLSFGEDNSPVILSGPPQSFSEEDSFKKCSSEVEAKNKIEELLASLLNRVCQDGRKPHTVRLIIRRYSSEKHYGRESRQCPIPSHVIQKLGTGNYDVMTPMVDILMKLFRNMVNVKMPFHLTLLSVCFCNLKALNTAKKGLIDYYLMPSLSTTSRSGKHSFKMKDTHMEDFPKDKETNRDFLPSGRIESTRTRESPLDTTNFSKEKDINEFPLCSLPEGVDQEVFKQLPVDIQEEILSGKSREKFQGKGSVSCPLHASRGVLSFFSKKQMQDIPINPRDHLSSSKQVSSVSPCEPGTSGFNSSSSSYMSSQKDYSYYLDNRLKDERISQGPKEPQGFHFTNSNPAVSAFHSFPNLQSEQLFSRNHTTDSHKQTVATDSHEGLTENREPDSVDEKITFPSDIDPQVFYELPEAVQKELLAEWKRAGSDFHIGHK
#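 Pol iota at 10 nM preincubated 15 min with compounds at room temperature; reaction started with fluorescent substrate, 50 nM final. Fluorescence read kinetically at 0 and 10 min; buffer-only wells as negative control.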
# Pol kappa inh-1 = DNA polymerase kappa (human) inhibition | Q9UBT6 | purified Pol kappa, fluorescent DNA synthesis assay, 10 min | Potency, µM (highest dose often 107 µM), hits mostly inhibitors | 400,000 tested, 0.53% active | AID 588579
#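 10 nM Pol kappa was preincubated with compounds for 15 min at room temperature. Reaction started with 50 nM (final) substrate. Fluorescence read kinetically at 0 and 10 min.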
# Pol beta inh-1 = blocks human DNA polymerase beta activity. Potency, µM (series often up to 114 µM), hits mostly inhibitors. AID 485314. P06746. Pol beta primer extension/strand displacement, fluorescence kinetic. 340,000 tested, 1.3% active
#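 Pol beta (10 nM) and compounds were preincubated 15 min at room temperature, then 50 nM substrate (final) started primer extension/strand displacement. Reads were taken at 0 and 10 min; concentration-response data were fitted to a four-parameter Hill equation.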
# Pol beta inh-2 = Human Pol beta inhibitor hit validation | shares compounds with Pol beta inh-1 | Pol beta primer extension/strand displacement, fluorescence kinetic | Potency, µM, actives largely listed as inhibitors | 250 tested, 87% active | AID 540280; calls by dose curve
# Klenow counter = inhibits Klenow fragment polymerase in counter-screen; shares compounds with Pol beta inh-1; Klenow exo- polymerase counter-screen, fluorescent DNA substrate; activity change, negative = inhibition, % at 57.1 µM; 250 tested, under 10 active; AID 540300
# HIV RT inh = inhibits HIV-1 reverse transcriptase in counter-screen; shares compounds with Pol beta inh-1; AID 540301; activity % (negative = inhibition, positive = activation), % at 57.1 µM; 250 tested, under 10 active; HIV-1 RT polymerase activity, counter-screen
# POLB valid = validation of human DNA polymerase beta inhibitors. shares compounds with Pol beta inh-1. radiolabeled primer extension gel assay, phosphorimager. inhibition, % at 10 µM. 110 tested, 91% active;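 active means inhibition at 10 µM of 30% or more; inconclusive means no clear call, values can overlap the other calls; inactive means inhibition at 10 µM under 30%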
# L3MBTL1 inh-2 = blocks human L3MBTL1 methyl-lysine binding | shares compounds with L3MBTL1 inh-1 | L3MBTL1 methyl-lysine binding inhibition, biochemical qHTS | Potency, µM, most hits filed as inhibitors | 500 tested, 91% active; further: nearly all actives have a fitted effect of over 70% in size
# L3MBTL1 ctr = counter-screen for L3MBTL1 inhibitors: AlphaScreen signal interference. 500 tested, under 10 active. shares compounds with L3MBTL1 inh-1. Potency, µM (doses to about 57.1 µM), hits mostly inhibitors. AlphaScreen counterscreen, signal inhibition
# PGK validate = blocks T. brucei phosphoglycerate kinase; 500 tested, 79% active; TbPGK coupled GAPDH assay, Kinase-Glo luminescence; shares compounds with Pol kappa inh-1; Potency, µM (titrated, usually from 57.5 µM), usual class: inhibitors; further: nearly all actives have a fitted effect of over 65% in size
# Pol iota confirm = Inhibitors of human DNA polymerase iota, confirmation. AID 720496. Potency, µM, most hits filed as inhibitors. Pol iota primer extension, TAMRA/BHQ fluorescence. shares compounds with Pol kappa inh-1. 1,500 tested, 77% active
# Pol kappa inh-2 = Pol kappa (human) inhibition, cherry-pick confirmation | purified Pol-kappa, fluorescent strand-displacement substrate | Potency, µM, hits mostly inhibitors | 920 tested, 76% active | shares compounds with Pol eta inh-1
# Pol eta inh-2 = confirmation of human DNA polymerase eta inhibitors; shares compounds with Pol eta inh-1; Pol eta primer extension, TAMRA/BHQ fluorescence, 10 min; Potency, µM, most hits filed as inhibitors; 2,600 tested, 64% active
# A number is an active result; – = inactive; ? = inconclusive; · = no result shown; [ ] = another dose, or the depositor's remark. Unless noted, the call rests on the fitted dose curve; in most records, active means well fitted curve in the direction sought with a large enough effect; inconclusive means small, poorly fitted or top-dose-only effect, or another doubt; inactive means no such curve, though single readings can be large; an effect the other way counts as inactive or inconclusive.
SMILES,Pol eta inh-1,WRN inhibitor,L3MBTL1 inh-1,Pol iota inh,Pol kappa inh-1,Pol beta inh-1,Pol beta inh-2,Klenow counter,HIV RT inh,POLB valid,Pol iota confirm,Pol eta inh-2,others
CCOc1ccc(N(C)c2ccc(/C=C3/SC(=S)NC3=O)cc2)cc1,–,?,–,?,–,?,·,·,·,·,·,·,
CCC1(CC)NC(=O)N(CC(=O)Nc2sc3c(c2C(N)=O)CCC3)C1=O,25µM,?,·,13µM,?,16µM,28,–,–,95,·,?,
CCNC(=O)COC(=O)c1cc(-c2ccco2)nc2ccccc12,20µM,–[11.6 µM],25µM,8.9µM,35µM,13µM,25,–,–,98,34,38,L3MBTL1 inh-2=4.2;L3MBTL1 ctr=–
O=C(N/N=C/c1ccco1)c1cccc(N2Cc3ccccc3C2)c1,7.9µM,–[11.6 µM],?,10µM,35µM,13µM,16,–,–,·,42,43,Pol kappa inh-2=17
CC1=CC(C)C2(COC(c3ccc[n+](C)c3)OC2)C(C)C1 (stereo not given),–,–,–,–,–,–,·,·,·,·,·,·,
Cc1cc(C)n(-c2nc(Nc3ccccc3)nc(-n3nc(C)cc3C)n2)n1,?,?,–,–,–,10µM,?,–,–,·,·,?,
CCCCC1=CC2=CC(=O)C(C)(OC(=O)CC)C(=O)C2=CN1CCc1c[nH]c2ccccc12 (stereo not given),–,–,·,–,–,–,·,·,·,·,·,·,
O=C(CSc1ccsc1[N+](=O)[O-])Nc1cc(F)ccc1F,7.1µM,?,40µM,?,25µM,13µM,25,–,–,99,67,43,PGK validate=15µM
CC(=O)c1ccc(NC(=O)CSc2ccsc2[N+](=O)[O-])cc1,11µM,?,–,?,?,5.6µM,22,–,–,99,42,?,Pol kappa inh-2=38
CCOC(=O)c1cnc(-n2[nH]c(C)cc2=O)[nH]c1=O,?,56µM,3.2µM,0.89µM,8.9µM,3.2µM,32,–,–,89,27,11,
CC(=O)NCCc1nc2cc(NC(=O)c3cccs3)ccc2n1C,–,–,·,–,–,–,·,·,·,·,·,·,
CC(CNC(=O)c1ccc(CSc2nc3ccncc3n2Cc2ccccc2)cc1)c1ccccc1 (stereo not given),–,·,·,–,–,–,·,·,·,·,·,·,
COc1ccc2cc(C3(C)NC(=O)N(CC(=O)NCCC4=CCCCC4)C3=O)ccc2c1 (stereo not given),–,–,·,–,–,–,·,·,·,·,·,·,
